# Yeast superoxide: lowers age-related superoxide in aged yeast cells. S. cerevisiae aged cells, superoxide DHE fluorescence; stronger effect = lower value. superoxide response (% of plate mean), % at 10 µM. 0.18% of 330,000 active;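 active means superoxide response under a set limit, about three screen SD below normal, cut at about 65% in these data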;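 further: yeast aged for seven days with compound at 30 °C before DHE staining; 100% = average MFI of all compound-treated wells on the plate with controls excluded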
# FAS-TE inh: FAS thioesterase (human) inhibition; 0.67% of 360,000 active; P49327; inhibition, % at 15 µM; recombinant FAS-TE, OMFH fluorogenic substrate, fluorescence endpoint;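 active means compounds whose normalised, plate-corrected inhibition of enzyme fluorescence in the single-dose primary screen is 50% or more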;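 further: 0% = DMSO with enzyme and 100% = substrate without enzyme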
# Mot1-301 SUMO: blocks SUMOylation pathway, rescuing yeast Mot1-301 growth; growth rescue, % at 18.8 µM; 1% of 320,000 active; S. cerevisiae Mot1-301 growth rescue, ATP luminescence, 38.5C; percent above DMSO median, 100 means doubled; AID 2716;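 active means every valid replicate shows activation above 250% relative to neutral control wells; inactive means the rest, any valid replicate at or below 250%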;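 further: OY570 slx delta 5 strain wells were the positive control but not used for scaling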
# aDG glyco act: increases alpha dystroglycan glycosylation | AID 624168 | activation, % at 10 µM | Pro5-aDG cells, alpha-DG glycosylation AlphaScreen (IIH6); 0% Pro5, 100% B10-LARGE cell signal | 0.22% of 360,000 active;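 active means activation of at least 8% versus controls, or a plate z-score of at least 8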;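 further: Pro5 are CHO cells carrying HIG-tagged alpha-DG that lacks glycosylation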
# MPTP block: blocks calcium-induced mitochondrial swelling; isolated mouse mitochondria, Ca2+ swelling absorbance, 30 min; inhibition, % at 10 µM; 1.4% of 360,000 active; AID 602449;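 active means inhibition of 50% or more, scaled per plate between neutral and stimulator controls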;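 further: 0% = DMSO wells given calcium and 100% = 1 mM EGTA wells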
# H9c2 protect: protects H9c2 cardiomyocytes from peroxide injury; protection from H2O2 cell death, % at 20 µM; 0.63% of 360,000 active; H2O2 injury protection, ATPLite, 2 h;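 active means compounds giving at least 50% protection of heart cells from peroxide-induced death in the single-dose screen, raw or plate-pattern-corrected value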;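 further: 0% = DMSO wells with peroxide and 100% = DMSO wells without peroxide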
# Yeast Mot1 SUMO: yeast SUMO pathway inhibition in dose response. 2,300 tested, under 10 active. S. cerevisiae Mot1-301 galactose growth, ATP luminescence, 24 h; -100 = growth of slx-deleted rescue strain. growth activity, percent, % at 42 µM. shares compounds with Mot1-301 SUMO;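 active means Signal drops as the depositor expects, and the fitted half-maximal dose is no more than ten times the top valid tested dose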;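 further: more negative values mean stronger growth rescue toward the control strain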
# Numbers without * were called inactive; / = not tested or not shown; + = active, no number. Only some compounds are listed: those with a hit (about 3.8% of all), similar ones and a draw of the others.
SMILES,Yeast superoxide,FAS-TE inh,Mot1-301 SUMO,aDG glyco act,MPTP block,H9c2 protect,Yeast Mot1 SUMO
CN1C(=O)/C(=C/c2ccc(C(=O)Nc3ccc(O)cc3C(=O)O)cc2)SC1=S,103,17,-41,0,-3,0,/
CC(=O)NC(c1cccs1)c1cc(F)c2cccnc2c1O (configuration not stated),90,21,-15,1,-4,23,/
Cn1c2c(c(=O)n(C)c1=O)C(C(F)(F)F)(C(F)(F)F)N=C(c1ccccc1Cl)N2,106,-6,-23,0,5,-1,/
CN(C)CCNC(=O)C(=O)C1C(=O)Nc2ccccc21 (configuration not stated),98,/,-4,/,/,/,/
COCCN1C(=O)/C(=C/c2cc3c(cc2Br)OCO3)NC1=S,110,5,603*,0,-1,-12,-1
Cc1ccc(C)c(N2CCN(C(=O)c3nn(C)c4c3CS(=O)(=O)c3ccccc3-4)CC2)c1,117,27,44,1,-1,0,/
CCOC(=O)c1c(C)oc2c1cc(O)c1ccccc12,94,-3,89,0,0,-2,/
CCOC(=O)c1c(NC(=O)C(=O)N/N=C/c2ccc(OCC)cc2)sc2c1CCCCC2,105,18,-15,0,2,0,/
CCCCN(C(=O)C1=COCCO1)c1c(N)n(Cc2ccccc2)c(=O)[nH]c1=O,77,-7,521*,0,-1,6,-1
OC(COCCOc1ccc(Br)cc1)CN1CCN(Cc2ccccc2)CC1 (configuration not stated),90,-3,56,0,3,-10,/
O=C(N/N=C\c1cn(-c2ccccc2)nc1-c1ccccc1)c1ccc(Br)o1,100,20,+,1,0,-24,-1
COc1ccccc1OCCSc1nc2ccccc2n1CCC(=O)O,98,-4,+,0,-1,-3,0
COc1cccc(NC(=S)NC(=O)c2cncc(Br)c2)c1,101,1,983*,0,3,0,-1
CC1CCCCN1C(=O)C(Cc1ccccc1)N1C(=O)C2CCCCC2C1=O (configuration not stated),106,-6,862*,0,4,4,-1
COc1ccccc1CNCc1cc(OC)c(OC)c(OC)c1,104,-5,+,0,0,0,0
CCN(CCn1cccn1)C(=O)C1CCC(=O)N(CCc2cccc(F)c2)C1 (configuration not stated),94,-4,689*,0,0,-3,0
CCn1cnc2cc(NC(=O)COc3ccc(C)cc3)ccc21,/,3,/,0,0,-13,/
O=C(O)C1CCCN1C(=O)c1cncc(Br)c1 (configuration not stated),101,-8,+,0,-1,8,1
CCOC(=O)C(C)Oc1cccc2c(=O)n(CC(=O)Nc3ccc(OC)cc3)ccc12 (configuration not stated),/,-10,/,0,0,2,/
CC(C)NC(=O)COc1ccc(S(=O)(=O)N(C)Cc2ccccc2)cc1,75,1,363*,0,0,-1,-1
O=C(Nc1ccc(F)cc1)c1cccnn1,93,-5,397*,0,-2,15,-1
CN1CCC(=NNC(=O)c2ccc(N(Cc3ccccc3Cl)S(C)(=O)=O)cc2)CC1,108,-8,-7,0,0,-7,/
C[C@H]1CN([C@@H](C)CO)S(=O)(=O)c2ccc(Br)cc2O[C@@H]1CN(C)Cc1cccc(F)c1,/,32,/,0,0,-19,/
CCOc1ccc(Br)cc1S(=O)(=O)NC1CC(C)(C)NC(C)(C)C1,102,-5,-4,0,1,7,/
CSc1cccc(N2C(=O)C3CCCN3C2=S)c1 (configuration not stated),112,-7,802*,0,-1,-3,1
SMILES,Yeast superoxide,FAS-TE inh,Mot1-301 SUMO,aDG glyco act,MPTP block,H9c2 protect,Yeast Mot1 SUMO
CCOC(=O)N1CCN(C(=O)CNC(=O)c2nn(-c3ccc(OC)c(OC)c3)c(=O)c3ccccc23)CC1,96,-7,497*,0,-2,1,1
Cc1ccc(/C=C/C(=O)c2ccc([N+](=O)[O-])o2)cc1,96,/,+,/,/,/,0
CCCOc1ccc(N2C(=O)CC(N3CCC(C(=O)OCC)CC3)C2=O)cc1 (configuration not stated),103,-5,772*,0,0,-3,0
O=C(Nc1ccncc1Cl)c1ccncc1,98,-3,435*,0,-1,6,0
CC(=O)c1ccc(OCC(=O)Nc2ccc3c(c2)OCO3)cc1,/,-5,/,0,1,1,/
C=CCOc1ccc(C2NC(=O)c3ccccc3O2)cc1OCC (configuration not stated),102,-2,30,0,0,-1,/
CCOC(=O)c1oc2cc(OC(C)=O)ccc2c(=O)c1-c1ccc(OC)c(OC)c1,92,1,510*,0,2,6,0
Cc1cc(Nc2ccc([N+](=O)[O-])cc2)c2ccccc2n1,99,4,-12,0,2,-14,/
Cc1ccccc1OCCOC(=O)c1cc(S(=O)(=O)N2CCCCC2)ccc1N1CCOCC1,107,28,0,2,-2,-18,/
O=C(O)C1CCCN1S(=O)(=O)c1ccccc1 (configuration not stated),97,-5,-2,0,0,4,/
COc1cc(NC(=O)c2ccccc2F)c(OC)cc1NC(=O)CN1CCCCC1,96,4,552*,0,0,2,0
CS(=O)(=O)NCc1ccc(C(=O)NC2CCCCC2)cc1,89,-6,617*,0,-2,-3,0
C=C[C@@]1(C)CC(=O)[C@]2(O)[C@@]3(C)[C@@H](O)CCC(C)(C)[C@@H]3[C@H](OC(C)=O)[C@H](O)[C@@]2(C)O1,92,1,-11,0,0,9,/
O=C(N/N=C/C(Br)=C/c1ccccc1)c1n[nH]c2c1CCC2,111,5,508*,0,0,21,-1
Cc1ccc[n+](CC(=O)Nc2ccc(Cl)c([N+](=O)[O-])c2)c1,104,3,45,0,2,-4,/
COc1c(C)cc(S(=O)(=O)NC2CC(C)(C)NC(C)(C)C2)c(C)c1C,100,-7,687*,0,-1,5,1
CCCCC1CCC(C(=O)N(C)CC(=O)Nc2cccc(OC)c2)CC1 (configuration not stated),120,25,-9,0,0,-7,/
Cc1cccc(NC(=S)NCc2ccco2)c1C,93,-5,619*,0,0,-2,0

# Compound activity (PubChem BioAssay)
